In experiment [1] the target is Retinoic acid receptor RXR-alpha (Homo sapiens) (UniProt P19793). Put plainly: qHTS assay for small molecule agonists of retinoid X receptor alpha signaling (AID 588544; calls by dose curve;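 further: 0% = DMSO basal wells and 100% = reference agonist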). Particulars: HEK293T RXRa-UAS-bla, beta-lactamase reporter, 18 h; series mostly up to 76.7 µM.
Experiment [2] addresses Thyroid hormone receptor beta (Homo sapiens) (UniProt P10828). The experiment in a line: qHTS assay for small molecule agonists of thyroid hormone receptor beta signaling (AID 588545; calls by dose curve). Particulars: TR-UAS-bla GripTite HEK 293, beta-lactamase ratio, agonist mode, 18 h, percent of T3 response, DMSO as zero; series mostly up to 76.7 µM. Put shortly:
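HEK 293 TR-UAS-bla; agonist mode; 18 hrs, 37 C; CCF4, ex 405/em 460 and 530 nm; norm. T3 10 nM = 100%, DMSO = 0%; Hill fit → EC50, efficacy.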

The target is the same in experiment [3]. The experiment in a line: qHTS assay for small molecule antagonists of thyroid hormone receptor beta signaling (AID 588547; active means well fitted inhibition curve with a large enough effect in the signal ratio, with a control signal flat, not every such curve was filed as active; the % refers to the signal ratio;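 further: cells stimulated with 0.4 nM T3 agonist during compound exposure; on the % scale 0 is the no-effect control and ±100 the full control effect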). Particulars: TR-UAS-bla HEK293, beta-lactamase ratio, antagonist mode, 18 h. An outline of the steps:
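TR-UAS-bla GripTite HEK293 cells in 2% charcoal/dextran FBS medium; compounds 0.59 nM to 92 uM with T3 at 0.4nM final, 18 h at 37 C. Beta-lactamase read by CCF4 fluorescence (460/530 nm); Hill fits gave IC50 and efficacy.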

Experiment [4] deals with Voltage-gated inwardly rectifying potassium channel KCNH2 (Homo sapiens) (UniProt Q12809). Put plainly: qHTS Assay for Small Molecule Inhibitors of the Human hERG Channel Activity (AID 588834).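 Further: top concentration of the series differs between compounds; on the % scale 0 is the no-effect control and ±100 the full control effect; lower thallium flux fluorescence means stronger hERG block; nearly all actives have a fitted effect of over 50% in size.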 Particulars: U2OS BacMam hERG, FluxOR thallium flux fluorescence; series mostly up to 92.2 µM. Put shortly: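 hERG-BacMam U2OS, 2000 cells/well; 0.7X FluxOR loading 1 hr RT dark; cpd ~10 min 37 °C; stim buffer; FDSS fluorescence 2 min @ 1 s; AC50 Hill fit.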

The target of experiment [5] is Luciferin 4-monooxygenase (Photinus pyralis) (UniProt P08659). The experiment in a line: Biochemical firefly luciferase enzyme assay for NPC (AID 624030). Further: nearly all actives have a fitted effect of over 70% in size. Further: potency means the concentration at half of the fitted maximal effect. Particulars: purified P. pyralis luciferase, luminescence, 5 min; series mostly up to 58.6 µM. Put shortly:
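Purified P. pyralis luciferase at 10 nM in 50 mM Tris Acetate (final), luminescence read within 5 minutes of enzyme addition to compounds. Activity normalised to PTC124 versus DMSO; concentration-response curves classed by r2, magnitude and activity.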

A short description of experiment [6]: S16 Schwann cell viability assay (CellTiter-Glo assay) (AID 624031).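 Further: native untransfected S16 rat Schwann cells; cellular ATP luminescence as a viability measure; plate controls were DMSO-treated cells for no effect and cell-free wells for full effect; nearly all actives have a fitted effect of over 70% in size.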 Particulars: S16 rat Schwann cells viability, 24 h; series mostly up to 57.5 µM. An outline of the steps: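 Cells were seeded at 500-750 per well in phenol red-free DMEM with 10% FBS and left overnight. Compounds or DMSO were pinned in, incubation ran 24 h at 37 °C/5% CO2, then CellTiter-Glo reagent was added and luminescence measured.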

Experiment [7] in a line: qHTS assay for small molecule antagonists of retinoid X receptor alpha signaling (AID 588546; active means well fitted inhibition curve with a large enough effect in the signal ratio, with a control signal flat, not every such curve was filed as active; the % refers to the signal ratio;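 further: cells stimulated with 9-cis-retinoic acid as agonist; on the % scale 0 is the no-effect control and ±100 the full control effect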). Particulars: HEK293T RXRa-UAS-bla, beta-lactamase ratio, antagonist mode; measured here: W530 green channel, cytotoxicity proxy. Put shortly: (§1)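 Beta-lactamase reporter inhibition, read as CCF4 fluorescence ratio (ex 405, em 460/530 nm) after 2 h at RT. HEK293T UAS-bla cells, 2500/well, were stimulated with 9-cis-RA at 500 or 100 nM final alongside test compound for 18 h at 37 C.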

For experiment [8], the target named is Retinoic acid receptor RXR-alpha (Homo sapiens) (UniProt P19793). The experiment is described as above. Particulars: HEK293T RXRa-UAS-bla, beta-lactamase ratio, antagonist mode. An outline of the steps: as §1
The nature of experiment [9]: S16 Schwann cell PMP22 intronic element firefly luciferase assay (AID 624032). Further: potency means the concentration at half of the fitted maximal effect; nearly all actives have a fitted effect of over 30% in size. Particulars: S16 rat Schwann cells, PMP22 element FLuc, 24 h. Put shortly:
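Rat S16 Schwann cells stably carrying firefly luciferase driven by a PMP22 intronic element, in 10% FBS, treated 24 h at 37 C. ONE-Glo luminescence normalized to PTC124 control and DMSO (0%); curves classed by r2, magnitude and activity.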

Experiment [10] in a line: S16 Schwann cell PMP22 intronic element beta-lactamase assay (AID 624044; calls by dose curve; further: potency means the concentration at half of the fitted maximal effect; nearly all actives have a fitted effect of over 15% in size). Particulars: S16 rat Schwann cells, PMP22 element beta-lactamase FRET, 24 h. An outline of the steps:
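Rat S16 Schwann cells with beta-Lac driven by a PMP22 intronic element, compound-treated 24 h at 37 °C. LiveBLAzer FRET B/G read: 460 nm normalized to potassium clavulanate vs DMSO; 535 nm FRET as viability; concentration-effect curves classified.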

Structures are written as SMILES. Records with an inconclusive call do not appear. Active and inactive are the calls of the source. Unless noted, the call rests on the fitted dose curve; in most records, active means well fitted curve in the direction sought with a large enough effect; inconclusive means small, poorly fitted or top-dose-only effect, or another doubt; inactive means no such curve, though single readings can be large; an effect the other way counts as inactive or inconclusive.

Sequence of Voltage-gated inwardly rectifying potassium channel KCNH2 (Homo sapiens) (Q12809 whole entry, looked up): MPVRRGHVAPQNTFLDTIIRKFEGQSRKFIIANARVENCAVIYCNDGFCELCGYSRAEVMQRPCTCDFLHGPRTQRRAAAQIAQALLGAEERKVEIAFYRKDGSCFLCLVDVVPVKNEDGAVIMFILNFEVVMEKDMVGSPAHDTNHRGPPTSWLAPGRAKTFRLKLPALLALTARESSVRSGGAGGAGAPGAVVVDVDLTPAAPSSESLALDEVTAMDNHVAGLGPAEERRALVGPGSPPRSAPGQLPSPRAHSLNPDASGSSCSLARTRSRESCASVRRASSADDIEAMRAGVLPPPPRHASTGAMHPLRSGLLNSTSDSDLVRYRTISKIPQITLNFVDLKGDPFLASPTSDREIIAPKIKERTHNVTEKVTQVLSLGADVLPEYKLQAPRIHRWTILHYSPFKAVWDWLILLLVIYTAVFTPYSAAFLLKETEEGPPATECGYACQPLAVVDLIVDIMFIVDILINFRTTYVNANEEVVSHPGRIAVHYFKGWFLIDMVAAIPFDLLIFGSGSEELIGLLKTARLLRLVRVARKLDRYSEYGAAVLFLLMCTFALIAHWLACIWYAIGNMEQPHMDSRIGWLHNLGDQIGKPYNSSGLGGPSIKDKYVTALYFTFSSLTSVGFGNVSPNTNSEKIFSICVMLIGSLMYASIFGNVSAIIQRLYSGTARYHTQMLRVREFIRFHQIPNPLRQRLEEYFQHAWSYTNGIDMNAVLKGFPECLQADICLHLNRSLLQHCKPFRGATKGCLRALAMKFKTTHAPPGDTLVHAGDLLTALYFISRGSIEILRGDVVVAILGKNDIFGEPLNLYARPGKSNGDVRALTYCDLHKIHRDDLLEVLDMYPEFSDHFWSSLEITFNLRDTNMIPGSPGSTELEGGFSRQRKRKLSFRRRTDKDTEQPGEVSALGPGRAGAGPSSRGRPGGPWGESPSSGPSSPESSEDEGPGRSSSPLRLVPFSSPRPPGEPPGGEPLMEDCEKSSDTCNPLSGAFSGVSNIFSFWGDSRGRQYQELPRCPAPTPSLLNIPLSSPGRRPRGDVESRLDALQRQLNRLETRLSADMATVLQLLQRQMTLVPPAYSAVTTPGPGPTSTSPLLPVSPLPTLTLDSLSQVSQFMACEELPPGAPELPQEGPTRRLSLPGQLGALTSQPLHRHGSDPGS
Sequence of Retinoic acid receptor RXR-alpha (Homo sapiens) (P19793 whole entry, looked up): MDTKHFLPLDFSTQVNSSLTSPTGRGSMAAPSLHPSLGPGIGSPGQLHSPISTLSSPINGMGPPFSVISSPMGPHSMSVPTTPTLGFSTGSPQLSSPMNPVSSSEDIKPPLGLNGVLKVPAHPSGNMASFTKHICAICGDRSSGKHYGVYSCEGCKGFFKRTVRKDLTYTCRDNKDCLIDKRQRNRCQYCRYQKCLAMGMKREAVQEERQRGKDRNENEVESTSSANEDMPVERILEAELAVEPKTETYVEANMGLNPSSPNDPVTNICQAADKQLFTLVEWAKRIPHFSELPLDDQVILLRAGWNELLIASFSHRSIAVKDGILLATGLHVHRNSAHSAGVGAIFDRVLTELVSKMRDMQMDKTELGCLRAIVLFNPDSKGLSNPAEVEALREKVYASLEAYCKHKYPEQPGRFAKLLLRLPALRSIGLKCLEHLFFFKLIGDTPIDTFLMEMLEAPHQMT
Sequence of Thyroid hormone receptor beta (Homo sapiens) (P10828 whole entry, looked up): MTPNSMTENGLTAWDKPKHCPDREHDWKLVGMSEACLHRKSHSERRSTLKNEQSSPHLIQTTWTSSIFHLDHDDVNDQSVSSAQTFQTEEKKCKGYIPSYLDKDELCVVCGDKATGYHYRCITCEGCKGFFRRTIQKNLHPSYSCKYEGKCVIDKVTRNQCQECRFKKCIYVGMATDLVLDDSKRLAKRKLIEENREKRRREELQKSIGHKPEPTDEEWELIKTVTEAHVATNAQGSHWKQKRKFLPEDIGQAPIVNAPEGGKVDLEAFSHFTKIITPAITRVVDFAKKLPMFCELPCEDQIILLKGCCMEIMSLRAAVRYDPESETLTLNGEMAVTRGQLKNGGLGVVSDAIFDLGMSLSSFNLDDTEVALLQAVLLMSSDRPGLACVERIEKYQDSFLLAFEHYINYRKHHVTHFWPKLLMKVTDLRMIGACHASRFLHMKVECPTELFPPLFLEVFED
Sequence of Luciferin 4-monooxygenase (Photinus pyralis) (P08659 whole entry, looked up): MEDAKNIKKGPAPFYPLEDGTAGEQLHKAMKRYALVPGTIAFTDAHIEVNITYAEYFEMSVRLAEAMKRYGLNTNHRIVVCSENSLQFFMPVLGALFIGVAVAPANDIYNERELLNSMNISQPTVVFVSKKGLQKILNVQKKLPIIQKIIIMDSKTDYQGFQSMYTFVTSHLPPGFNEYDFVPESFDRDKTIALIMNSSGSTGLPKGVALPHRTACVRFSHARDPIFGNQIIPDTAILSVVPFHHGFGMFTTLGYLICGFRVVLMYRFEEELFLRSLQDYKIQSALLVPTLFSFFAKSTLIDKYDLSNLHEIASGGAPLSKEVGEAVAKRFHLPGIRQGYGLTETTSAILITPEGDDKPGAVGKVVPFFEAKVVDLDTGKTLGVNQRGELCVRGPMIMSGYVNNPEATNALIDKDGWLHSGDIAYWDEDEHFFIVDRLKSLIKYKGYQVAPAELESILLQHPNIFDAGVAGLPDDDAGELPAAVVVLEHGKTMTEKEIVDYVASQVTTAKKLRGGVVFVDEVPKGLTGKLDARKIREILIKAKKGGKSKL

Regarding `CC(=O)O[C@H]1C(=O)[C@@]2(C)[C@H]([C@H](OC(=O)c3ccccc3)[C@]3(O)C[C@H](OC(=O)[C@H](O)[C@@H](NC(=O)c4ccccc4)c4ccccc4)C(C)=C1C3(C)C)[C@]1(OC(C)=O)CO[C@@H]1C[C@@H]2O`, the outcome in [1], in experiment [2], in experiment [4] and in experiment [6] was inactive. Besides, the activity change % (negative = inhibition) in experiment [3] is -8.03% (inactive). For the same molecule, the Potency entry in experiment [5] is “inactive”.

As for `Nc1ccccc1N`, the call in experiment [1], in experiment [2] and in experiment [4] was inactive. Besides, the max response in experiment [7] was 1.4%; in [8], -8.62% (inactive). Besides, the activity change % (negative = inhibition) in experiment [3] is -38.2% (inactive). For the same molecule, the Potency in [5] was 2.63 µM (active).

With `CC(=O)O[C@@H]1CC(C)=C2[C@H]1[C@H](C)CC[C@H]2/C=C(\C)C(=O)O`, the call in [1], in experiment [2] and in [4] was inactive. Also, the max response in experiment [7] was -4.2%; in experiment [8], 22.1% (inactive). Besides, in experiment [3], the activity change % (negative = inhibition) is 19.9% (inactive).

Turning to `Cc1ccc(N)cc1O`, the molecule was classed as inactive in experiment [1], in experiment [2] and in [4]. The values for the max response in [7] and in experiment [8] were -3.5% and 0.585% (inactive), respectively. Moreover, the activity change % (negative = inhibition) in [3] is -1.32% (inactive).

Regarding `CC[C@]1(O)CC2CN(CCc3c([nH]c4ccccc34)[C@@](C(=O)OC)(c3cc4c(cc3OC)N(C)[C@H]3[C@@](O)(C(=O)OC)[C@H](OC(C)=O)[C@]5(CC)C=CCN6CC[C@]43[C@@H]65)C2)C1` (stereo partly drawn), the Potency entry in [5] is “inactive”. In addition, the Potency was 721 nM (active) in experiment [9] and 224 nM (active) in [10].

(Values after PubChem BioAssay (NCATS).)
